Values joined by “and” are separate entries in the source; they are usually repeats but may differ in a detail not shown here. Equal values may be shown once. In all, about 640,000 compounds went through this assay and about 9,300 (1.5%) were called active. For the sample, actives were picked, then their nearest neighbours and some compounds at random. Values without a mark were called inactive. Cut-off read from the data, not from the text of the source: active = inhibition above about 32%; inactive = the rest.
Experiment: TEAD-YAP interaction inhibition, primary screen, TEAD-YAP interaction inhibitor project, luminescence, HEK-TIYL cells (AID 1259422);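 note: 0% = median of test compound wells and 100% = reference inhibitor wells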
Details: TEAD-Gal4/YAP UAS-luciferase luminescence, at 9.12 µM, active compounds read high

Q: For `O=c1oc2ccccc2cc1-c1ccc(Cl)cc1`, which inhibition is on record?
A: -27%

Q: With `O=C(Cc1ccccc1)Nc1c(C(=O)N2CCCCCC2)cnn1-c1ccccc1` as the molecule, how does the inhibition read?
A: -25.7%

Q: With `O=c1oc2ccc(Br)cc2cc1-c1cn2c(n1)sc1ccccc12` as the molecule, how does the inhibition read?
A: 2.88%

Q: With `COc1ccc(-c2cccc(C(=O)Nc3ccc(Oc4ccccc4)cc3)n2)cn1` as the molecule, how does the inhibition read?
A: -3.01%

Q: For `CCCC(=O)Nc1ccccc1NC(=O)Cc1ccccc1`, which inhibition is on record?
A: -1.49%

Q: Which inhibition does the source give for `COC(=O)C1=C(C)NC2=C(C(=O)c3ccccc32)C1c1ccc(OC)cc1` (stereo not drawn) here?
A: -0.11%

Q: With `CCn1c(COc2ccccc2OC)nnc1SCC(=O)NC` as the molecule, how does the inhibition read?
A: 4.57%

Q: For `COc1ccc(-c2cnnc(N(C)CCC3CCOCC3)n2)cc1`, which inhibition is on record?
A: -22.1%

Q: For `COc1ccc(S(=O)(=O)NCCCNS(=O)(=O)c2ccc(OC)cc2)cc1`, which inhibition is on record?
A: 5.92%

Q: Which inhibition does the source give for `Cc1ccc(Nc2nnc(-c3cc4ccc(O)cc4oc3=O)s2)cc1` here?
A: 8.37%

Q: Which inhibition does the source give for `O=C(OC1CCS(=O)(=O)C1)c1ccccc1` (stereo not drawn) here?
A: -9.29%

Q: For `CCOC(=O)c1ccccc1NS(=O)(=O)c1ccc(OC)cc1`, which inhibition is on record?
A: 46.5% (active)

Q: Which inhibition does the source give for `NC(=O)c1ccc(-c2nc(NC3CC3)c3ncn(C4CCCCC4)c3n2)cc1` here?
A: 18%

Q: For `COC(=O)c1cc2occc2n1CC(=O)N(C)c1ccccc1`, which inhibition is on record?
A: 4.95%

Q: With `CC[C@H]1CN2CCc3cc(OC)c(OC)cc3[C@@H]2C[C@@H]1C[C@H]1NCCc2cc(OC)c(OC)cc21` as the molecule, how does the inhibition read?
A: 99.4% (active) and 101% (active)

Q: Which inhibition does the source give for `Cn1ncc(I)c1C(=O)N1CCc2ccccc2C1` here?
A: -9.15%

Q: Which inhibition does the source give for `CCOc1ccc(Cl)cc1S(N)(=O)=O` here?
A: -4.54%

Q: With `O=C(c1ccc2nc(N3CCCCC3)sc2c1)N1CCN(c2ccccc2)CC1` as the molecule, how does the inhibition read?
A: -69.3%

Q: With `COC(=O)COc1ccc(NC(=O)COc2ccccc2)cc1` as the molecule, how does the inhibition read?
A: 0.58%

Q: With `NC(=O)c1c(NC(=O)c2cc(=O)c3ccccc3o2)sc2c1CCCCC2` as the molecule, how does the inhibition read?
A: 32.9% (active)

Q: For `Cc1cccc(N2CCN(C(=O)c3cccc(C#N)c3)CC2C)c1` (stereo not drawn), which inhibition is on record?
A: 41.6% (active)

Q: For `COc1cccc2cc(C(=O)Nc3cccc4ccccc34)c(=N)oc12`, which inhibition is on record?
A: -5.43%

Q: With `CCc1cc2c(=O)c(-c3ccc4c(c3)OCCCO4)coc2cc1OC(=O)N1CCOCC1` as the molecule, how does the inhibition read?
A: -8.61%

Q: With `CC1=C(C(=O)OCc2ccccc2)C(c2cccc([N+](=O)[O-])c2)C2=C(CC(c3cccs3)CC2=O)N1` (stereo not drawn) as the molecule, how does the inhibition read?
A: 58.1% (active)

Q: Which inhibition does the source give for `OCCCNc1ccc2ncc(-c3ccc(N4CCOCC4)cc3)n2n1` here?
A: 19.8%

Q: For `COc1ccc(Nc2nc(N3CCCC3)nc(N3CCCC3)n2)cc1`, which inhibition is on record?
A: 1.54%

Q: With `N=C1S/C(=C/c2ccc(-c3cc(Cl)ccc3[N+](=O)[O-])o2)C(=O)N1c1nonc1N` as the molecule, how does the inhibition read?
A: 5.95%

Q: For `O=C(CC(O)(C(F)(F)F)C(F)(F)F)Nc1ccc(Cl)c(Cl)c1`, which inhibition is on record?
A: 58.9% (active)

Q: With `Nc1nc(=O)n(C2OC(CO)C(O)C2O)cc1Br` (stereo not drawn) as the molecule, how does the inhibition read?
A: 5.2%

Q: With `Cc1ccc(NC(=O)/C(=C/c2ccc(Cl)cc2)NC(=O)c2ccco2)cc1` as the molecule, how does the inhibition read?
A: -3.43%

Q: Which inhibition does the source give for `COc1ccc(OC)c(C(=O)COc2ccc(Br)cc2C#N)c1` here?
A: 52.8% (active)

Q: For `COc1cc(OC)cc(C(=O)Nc2cc(C(=O)Nc3ccc(OC)c(OC)c3)ccc2N2CC3CC(C2)c2cccc(=O)n2C3)c1` (stereo not drawn), which inhibition is on record?
A: -0.12%

Q: For `Cn1c(SCC(=O)Nc2nnc(-c3ccccc3)s2)nnc1-c1ccccc1`, which inhibition is on record?
A: -17.2%

Q: For `Oc1c(C(Nc2ccccn2)c2cccnc2)ccc2cccnc12` (stereo not drawn), which inhibition is on record?
A: 14.9%

Q: Which inhibition does the source give for `O=c1oc2cc(Cl)ccc2n1C(c1ccccc1)(c1ccccc1)c1ccccc1` here?
A: -6.71%

Q: For `CN(C(=O)n1nnc2ccccc21)c1ccccc1`, which inhibition is on record?
A: 44.2% (active)

Q: For `O=C(CCCn1c(=S)[nH]c2ccccc2c1=O)NCc1cccc(Cl)c1`, which inhibition is on record?
A: 3.21%

Q: Which inhibition does the source give for `O=C(/C=C/c1ccc(F)cc1)Nc1ccccc1F` here?
A: 79.4% (active)

Q: Which inhibition does the source give for `c1ccc(Cn2nnc3c(N4CCCCC4)ncnc32)cc1` here?
A: -2.04%

Q: Which inhibition does the source give for `CCOc1ccc(C(=O)Nc2sc3c(c2C(N)=O)CC(C)CC3)cc1` (stereo not drawn) here?
A: 2.83%

Q: With `CN1C(C)(C)CC(N(C)S(C)(=O)=O)CC1(C)C` as the molecule, how does the inhibition read?
A: -1.45%

Q: With `CC(=O)Nc1nc(-c2ccc(C)c(C)c2)cs1` as the molecule, how does the inhibition read?
A: -61.1%

Q: For `CCCOC(=O)C1=C(C)N(C)C(=O)NC1c1cc(Br)c(O)c(OC)c1` (stereo not drawn), which inhibition is on record?
A: 3.09%

Q: For `O=C(NCCc1ccc(O)cc1)c1csc(Nc2ccc(N3CCOCC3)cc2)n1`, which inhibition is on record?
A: 39.4% (active)

Q: Which inhibition does the source give for `CC1=C(C(=O)Nc2cc(Cl)ccc2C(=O)O)SCCO1` here?
A: 5.44%

Q: With `CC(=O)NC1=NN(C(C)=O)C(C)(c2ccc(C)cc2)S1` (stereo not drawn) as the molecule, how does the inhibition read?
A: 10.1%

Q: For `O=C(NCc1ccccc1)C1CC12CCN(C(=O)Cc1ccsc1)CC2` (stereo not drawn), which inhibition is on record?
A: -4.7%

Q: With `Cc1nc(C)n(-c2ccc(Nc3ncc4ccc(-c5cnn(C)c5)cc4n3)cc2)n1` as the molecule, how does the inhibition read?
A: 84.9% (active)

Q: Which inhibition does the source give for `Cc1nn(C)c(C)c1-c1cncc(C(=O)NCc2cccc(C(F)(F)F)c2)c1` here?
A: -3.32%

Q: Which inhibition does the source give for `CC(=O)Oc1ccc(C(=O)Nc2ccncc2)cc1` here?
A: 1.93%

Q: For `COc1ccc(OC)c(C(=O)c2ccc(C(=O)NC3CC(C)(C)NC(C)(C)C3)cc2)c1`, which inhibition is on record?
A: 17.9%

Q: With `CCc1nc2sc3c(N4CCCC4)ncnc3c2c2c1COC(C)(C)C2` as the molecule, how does the inhibition read?
A: -9.9%

Q: For `CCOC(=O)c1ccc(S(=O)(=O)NNC(=O)CCN2C(C)CCCC2C)cc1` (stereo not drawn), which inhibition is on record?
A: 4.62%

Q: For `COc1cccc(-c2cnnc(N(C)CCC3CCOCC3)n2)c1`, which inhibition is on record?
A: -25.5%

Q: With `COc1ccc(/C(C)=N/Nc2nc3ccccc3[nH]2)cc1` as the molecule, how does the inhibition read?
A: -5.09%

Q: For `O=S(=O)(NCc1ccccc1)c1cccc(S(=O)(=O)NCc2ccccc2)c1`, which inhibition is on record?
A: 4.17%

Q: For `Nc1nc(SCC(=O)Nc2ccc3c(c2)C(=O)c2ccccc2C3=O)n[nH]1`, which inhibition is on record?
A: -48.4%

Q: For `N#C/C(=C\c1cn(-c2ccccc2)nc1-c1ccc(Cl)cc1)C(N)=O`, which inhibition is on record?
A: 2.99%

Q: With `COc1cc2nc(Nc3cccc(N(C)C)c3)nc(Nc3cc(OC)c(OC)c(OC)c3)c2cc1OC` as the molecule, how does the inhibition read?
A: -1.74%

Q: For `Cn1c(=O)n(C)c2cc(/C=C3/SC(=Nc4ccc(F)cc4)NC3=O)ccc21`, which inhibition is on record?
A: -33.4%

Q: Which inhibition does the source give for `CNC(=O)c1ccccc1Nc1cc(NC(=O)C(F)(F)c2ccccc2)ncc1C(F)(F)F` here?
A: 41.9% (active)

Q: For `Cc1cc(C(=O)COC(=O)c2ccc([N+](=O)[O-])o2)c(C)n1Cc1cccs1`, which inhibition is on record?
A: 0.16%

Q: For `Cc1ccc(Nc2nc3nonc3nc2Nc2ccccc2F)cc1`, which inhibition is on record?
A: 69.4% (active)

Q: Which inhibition does the source give for `Cc1nc2ccccn2c1C(=O)NCc1ccc(Oc2ccccc2)cc1` here?
A: 62.4% (active)

Q: With `Cc1ccc(CC(=O)O/N=C(\N)c2ccc(Br)cc2)cc1` as the molecule, how does the inhibition read?
A: -13%

Q: With `COc1ccc(N2CC(O)=C(c3nc4ccccc4c(=O)[nH]3)C2=N)cc1` as the molecule, how does the inhibition read?
A: 0.42%

Q: Which inhibition does the source give for `Cc1cccc(C(=O)Nc2ccc(C(=O)N/N=C/c3ccc(O)cc3)cc2)c1` here?
A: -12.2%

Q: Which inhibition does the source give for `O=C(NC1CCCc2ccccc21)c1ccc2nccnc2c1` (stereo not drawn) here?
A: -5.54%

Q: With `CCOc1ccc(NC(=O)/C(C#N)=C\c2ccc(O)cc2)cc1` as the molecule, how does the inhibition read?
A: -6.14%

Q: For `Cc1cc(NCc2ccccc2)nc(N2CCN(Cc3ccc4c(c3)OCO4)CC2)n1`, which inhibition is on record?
A: 3.95%

Q: For `CCN(CC)c1ccc2cc(-c3nc4ccc(Cl)cc4[nH]3)c(=O)oc2c1`, which inhibition is on record?
A: 25.2%

Q: Which inhibition does the source give for `OCCNc1ncnc2c1cnn2-c1ccccc1` here?
A: -28.4%

Q: For `CNC(=O)c1cc(F)ccc1Nc1cc(Nc2ccc3[nH]ncc3c2)ncc1C(F)(F)F`, which inhibition is on record?
A: 27.2%

Q: For `CC(=O)Nc1ccc(Nc2nc(Nc3cnccn3)nc3c2ncn3-c2ccccc2)cc1`, which inhibition is on record?
A: 49.2% (active)

Q: With `COC(=O)c1c(C)[nH]c(C(=O)/C(C#N)=C/c2cccnc2)c1C` as the molecule, how does the inhibition read?
A: -3.19%

Q: Which inhibition does the source give for `Cc1ccc(-c2c(Nc3cccc(F)c3)c(=O)c2=O)cc1C` here?
A: 53.5% (active)

Q: Which inhibition does the source give for `CC1=C(C(=O)OCCOc2ccccc2)C(c2cccc(Cl)c2Cl)C2=C(CC(c3ccccc3)CC2=O)N1` (stereo not drawn) here?
A: 5.89%

Q: For `COC(=O)/C=C1\Nc2ccccc2OC1=O`, which inhibition is on record?
A: -5.86%

Q: With `CCCCN(CC)CCNC(=O)CCNC(=O)Cn1cnc2sc3c(c2c1=O)CCCC3` as the molecule, how does the inhibition read?
A: -4.71%

Q: For `Cc1cc(NC(=O)c2c(F)cccc2Cl)ccc1N1CCCCC1=O`, which inhibition is on record?
A: -2.91%

Q: Which inhibition does the source give for `CCc1nc(SCC(=O)Nc2nc(C)c(C)s2)c2ccccc2n1` here?
A: 5.48%

Q: With `O=C(COC(=O)CCN1C(=O)C2CC=CCC2C1=O)Nc1ncc(Cl)cc1Cl` (stereo not drawn) as the molecule, how does the inhibition read?
A: 5.49%

Q: Which inhibition does the source give for `COCCNC(=O)c1cc2nc(-c3cccs3)cc(C(F)(F)F)n2n1` here?
A: 8.1%

Q: With `CCOc1ccccc1NC(=O)c1ccc(F)c(S(=O)(=O)N2CCCC2)c1` as the molecule, how does the inhibition read?
A: -2.89%

Q: With `Cc1ccc(F)cc1NC(=O)Cc1nn(C)c(=O)c2ccccc12` as the molecule, how does the inhibition read?
A: 29.9%

Q: For `COc1ccc(-c2nc3sc(-c4ccc(OC)cc4)nc3s2)cc1`, which inhibition is on record?
A: -1.58%

Q: For `COc1ccc(C(=O)N2CCC[C@@H]2[C@@H](O)c2cccs2)cc1Cn1cccn1`, which inhibition is on record?
A: -11.1%

Q: Which inhibition does the source give for `Cn1cc(-c2cc(Nc3ccc(-n4cnc(N5CCC(O)CC5)n4)cc3)ncc2Cl)cn1` here?
A: 0.35%

Q: With `COc1ccc(-c2nc(Nc3cc(OC)c(OC)c(OC)c3)c3ncn(C(C)C)c3n2)cc1` as the molecule, how does the inhibition read?
A: 23.6%

Q: Which inhibition does the source give for `COc1ccc(-c2cn3c4ccccc4n(CCN4CCOCC4)c3n2)cc1` here?
A: -4.68%

Q: For `C=CCN(CC=C)C(=O)CSc1nnc2c3ccccc3n(C)c2n1`, which inhibition is on record?
A: -18.1%

Q: Which inhibition does the source give for `COc1cc(C2Nc3ccc(C(=O)c4ccccc4)cc3NC3=C2C(=O)CCC3)cc(OC)c1OC` (stereo not drawn) here?
A: 59.8% (active)

Q: With `Cc1ccc(S(=O)(=O)N(C(=O)NC(=O)Nc2ccccc2Cl)c2ccc(Cl)cc2)cc1` as the molecule, how does the inhibition read?
A: -3.29%

Reference: PubChem BioAssay AID1259422 (The Scripps Research Institute Molecular Screening Center, 2018)
